Experimental data from PubChem BioAssay (Tox21).
Inconclusive results are not listed. The source made the active and inactive calls. Unless noted, the call rests on the fitted dose curve; in most records, active means well fitted curve in the direction sought with a large enough effect in the repeat runs; inconclusive means weak or mixed curves; inactive means no such curve, though single readings can be large; an effect the other way counts as inactive or inconclusive.

Assays:
[1] = qHTS assay to identify small molecule agonists of the peroxisome proliferator-activated receptor delta (PPARd) signaling pathway - cell viability counter screen (AID 743211); further: nearly all actives have a fitted effect of over 55% in size
Summary of the method: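 Following 5 h plating at 37 C and 5% CO2, PPARd UAS-bla HEK293H cells took up test compounds for 17 h. Viability was quantified by luminescence 30 min after CellTiter-Glo addition at room temperature.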

[2] = target: Peroxisome proliferator-activated receptor delta (Homo sapiens) (UniProt Q03181); assay: qHTS assay to identify small molecule agonists of the peroxisome proliferator-activated receptor delta (PPARd) signaling pathway (AID 743212; calls by dose curve)
Sequence of Peroxisome proliferator-activated receptor delta (Homo sapiens) (Q03181 whole entry, looked up): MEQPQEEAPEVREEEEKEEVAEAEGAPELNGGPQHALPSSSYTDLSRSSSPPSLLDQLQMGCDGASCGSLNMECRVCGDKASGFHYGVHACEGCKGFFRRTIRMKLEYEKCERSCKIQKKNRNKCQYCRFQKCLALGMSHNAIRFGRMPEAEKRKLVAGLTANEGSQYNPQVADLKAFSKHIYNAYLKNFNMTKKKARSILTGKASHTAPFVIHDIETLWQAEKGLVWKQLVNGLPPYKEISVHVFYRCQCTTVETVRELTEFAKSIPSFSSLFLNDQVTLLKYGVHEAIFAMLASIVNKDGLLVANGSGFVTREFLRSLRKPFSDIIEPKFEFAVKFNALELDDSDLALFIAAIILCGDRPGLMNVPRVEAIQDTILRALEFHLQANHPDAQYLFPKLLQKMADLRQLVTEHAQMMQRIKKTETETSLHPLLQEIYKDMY
Summary of the method: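 GeneBLAzer UAS-bla HEK293H cells carrying a PPARδ construct were exposed to compounds at 37 °C. Beta-lactamase activity was read by FRET fluorescence after 2 h at room temperature with LiveBLAzer B/G substrate.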

[3] = qHTS assay to identify small molecule antagonists of the peroxisome proliferator-activated receptor delta (PPARd) signaling pathway - cell viability counter screen (AID 743213); further: nearly all actives have a fitted effect of over 50% in size
Summary of the method: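 Same-well viability: cells pre-incubated 5 h, dosed with compound plus 300 nM L165041, kept 17 h at 37 C, FRET substrate 2 h RT, then CellTiter-Glo 30 min RT and luminescence.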

[4] = target: Peroxisome proliferator-activated receptor delta (Homo sapiens) (UniProt Q03181); assay: qHTS assay to identify small molecule antagonists of the peroxisome proliferator-activated receptor delta (PPARd) signaling pathway (AID 743215; active means well fitted inhibition curve with a large enough effect in the signal ratio in the repeat runs, not every such curve was filed as active; the % refers to the signal ratio;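 further: cells stimulated with agonist L165041 at 300 nM final during compound exposure; series mostly up to about 62 µM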)
Summary of the method: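 Inhibition of L165041-driven (300 nM final) PPARd signaling is scored in HEK293H UAS-bla cells. Exposure lasts 17 h at 37 C; beta-lactamase activity is then read by FRET substrate fluorescence after 2 h at room temperature.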

[5] = qHTS assay to identify small molecule agonists of the farnesoid-X-receptor (FXR) signaling pathway - cell viability counter screen (AID 743218); further: nearly all actives have a fitted effect of over 45% in size
Summary of the method: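 Cytotoxicity counter-screen run in parallel, same wells: FXR-UAS-bla HEK 293T cells dosed 16 h at 37 C, viability read by CellTiter-Glo luminescence after 30 min at room temperature.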

[6] = qHTS assay to identify small molecule antagonists of the farnesoid-X-receptor (FXR) signaling pathway - cell viability counter screen (AID 743221; active means well fitted cell-killing curve with a large enough effect in the repeat runs, not every such curve was filed as active; further: nearly all actives have a fitted effect of over 50% in size)
Summary of the method: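 Compound effects on cell number were measured as CellTiter-Glo luminescence in HEK 293T cells expressing FXR-UAS-bla, after 16 h at 37 C with 50 uM CDCA (final).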

[7] = target: Vitamin D3 receptor (Homo sapiens) (UniProt P11473); assay: qHTS assay to identify small molecule agonists of the vitamin D receptor (VDR) signaling pathway (AID 743222; calls by dose curve)
Sequence of Vitamin D3 receptor (Homo sapiens) (P11473 whole entry, looked up): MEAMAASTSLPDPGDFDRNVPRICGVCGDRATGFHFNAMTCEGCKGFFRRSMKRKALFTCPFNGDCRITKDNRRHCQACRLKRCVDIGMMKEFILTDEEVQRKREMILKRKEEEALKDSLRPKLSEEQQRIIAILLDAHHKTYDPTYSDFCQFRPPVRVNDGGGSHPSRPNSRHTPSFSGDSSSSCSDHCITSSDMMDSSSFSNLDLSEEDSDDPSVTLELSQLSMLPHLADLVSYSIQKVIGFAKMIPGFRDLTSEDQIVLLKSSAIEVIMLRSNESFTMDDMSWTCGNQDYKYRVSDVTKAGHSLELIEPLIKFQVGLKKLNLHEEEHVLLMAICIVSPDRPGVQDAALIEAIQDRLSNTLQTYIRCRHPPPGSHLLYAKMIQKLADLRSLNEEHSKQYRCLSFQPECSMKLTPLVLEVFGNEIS
Summary of the method: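 Quantitative HTS agonist-mode screen: compounds in DMSO were pin-transferred onto VDR-bla cells and incubated 16 h at 37C, 5% CO2. Reporter activity was detected with LiveBLAzer B/G FRET substrate after 2 h at room temperature.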

[8] = target: Vitamin D3 receptor (Homo sapiens) (UniProt P11473); assay: qHTS assay to identify small molecule antagonists of the vitamin D receptor (VDR) signaling pathway (AID 743223; active means well fitted inhibition curve with a large enough effect in the signal ratio in the repeat runs, not every such curve was filed as active; the % refers to the signal ratio)
Summary of the method: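 Beta-lactamase activity in VDR-bla cells is measured by FRET substrate fluorescence (2 h, room temperature) after cells spend 16 h at 37C with test compound and 3 nM final 1alpha,25-dihydroxyvitamin D3.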

[9] = target: Bile acid receptor (Homo sapiens) (UniProt Q96RI1); assay: qHTS assay to identify small molecule agonists of the farnesoid-X-receptor (FXR) signaling pathway (AID 743220; active means well fitted activation curve with a large enough effect in the signal ratio in the repeat runs, not every such curve was filed as active; the % refers to the signal ratio)
Sequence of Bile acid receptor (Homo sapiens) (Q96RI1 whole entry, looked up): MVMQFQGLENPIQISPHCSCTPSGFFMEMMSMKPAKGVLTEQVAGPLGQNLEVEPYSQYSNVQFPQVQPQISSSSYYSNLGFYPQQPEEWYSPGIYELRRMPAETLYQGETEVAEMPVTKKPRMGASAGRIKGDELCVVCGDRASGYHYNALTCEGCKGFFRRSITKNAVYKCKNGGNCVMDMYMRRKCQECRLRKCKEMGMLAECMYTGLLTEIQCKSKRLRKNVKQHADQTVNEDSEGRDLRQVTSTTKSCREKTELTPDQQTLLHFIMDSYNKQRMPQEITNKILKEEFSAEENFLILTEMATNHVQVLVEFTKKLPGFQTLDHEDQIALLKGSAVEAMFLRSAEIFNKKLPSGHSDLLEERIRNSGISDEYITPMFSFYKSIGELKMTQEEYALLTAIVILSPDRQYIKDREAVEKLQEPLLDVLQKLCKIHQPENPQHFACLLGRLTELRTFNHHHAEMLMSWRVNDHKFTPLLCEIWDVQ
Summary of the method: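 Beta-lactamase reporter under UAS control in GeneBLAzer FXR HEK 293T cells (5000/well) measured with LiveBLAzer FRET substrate after 2 h at room temperature. Compound exposure lasted 16 h at 37C.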

[10] = target: Bile acid receptor (Homo sapiens) (UniProt Q96RI1); assay: qHTS assay to identify small molecule antagonists of the farnesoid-X-receptor (FXR) signaling pathway (AID 743217; active means well fitted inhibition curve with a large enough effect in the signal ratio in the repeat runs, not every such curve was filed as active; the % refers to the signal ratio)
Summary of the method: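 Antagonist mode against 50 uM (final) chenodeoxycholic acid stimulation in FXR-bla HEK 293T cells, 16 h at 37 °C. Inhibition detected as reduced beta-lactamase activity via LiveBLAzer B/G FRET fluorescence after 2 h at room temperature.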

Measured: Potency

CC(C)(C)C(=O)C(Cl)Cl
inactive: [1] | [2] | [3] | [4] | [5] | [6] | [7] | [8]

C=C(Cl)CCl
inactive: [1] | [2] | [3] | [4] | [5] | [6] | [7] | [8]

CCCOc1nn(C(=O)NS(=O)(=O)c2ccccc2C(=O)OC)c(=O)n1C
inactive: [1] | [2] | [3] | [4] | [6] | [7]

O=C(NC(=O)c1c(F)cccc1F)Nc1cc(Cl)c(F)c(Cl)c1F
inactive: [1] | [2] | [3] | [4] | [5] | [6] | [8]

COc1cccc([C@@]2(O)CCCC[C@@H]2CN(C)C)c1
inactive: [1] | [2] | [3] | [5] | [6]

C=C1CC[C@@]2(O)[C@H]3Cc4ccc(O)c5c4[C@@]2(CCN3CC2CC2)[C@H]1O5
inactive: [1] | [2] | [3] | [4] | [5] | [6] | [7] | [8]

CCOC(=O)C(Cl)Cc1cc(-n2nc(C)n(C(F)F)c2=O)c(F)cc1Cl (stereo not given)
inactive: [1] | [2] | [3] | [4] | [9] | [6] | [7] | [8]

C=CCc1cc(OC)c2c(c1)OCO2
inactive: [1] | [2] | [3] | [4] | [5] | [6] | [8]

C=CCC1(C(C)CC)C(=O)NC(=O)NC1=O (stereo not given)
inactive: [1] | [2] | [3] | [4] | [5] | [6] | [7] | [8]

CCOP(=S)(OCC)Oc1ccc(Cl)cc1Cl
inactive: [1] | [2] | [3] | [4] | [5] | [6] | [7] | [8]

O=c1[nH]c2ccccc2n1C1CCNCC1
inactive: [1] | [2] | [3] | [4] | [5] | [6] | [7] | [8]

Clc1nc(Cl)nc(Nc2ccccc2Cl)n1
inactive: [1] | [2] | [3] | [5] | [6] | [7]

C/C=C/CC#N
inactive: [1] | [2] | [3] | [5] | [9] | [6]

CCCC(C)(COC(N)=O)COC(N)=O
inactive: [1] | [2] | [3] | [4] | [5] | [6] | [7] | [8]

C=CCCC#N
inactive: [1] | [2] | [3] | [5] | [9] | [6]

OCC(Cl)CCl (stereo not given)
inactive: [1] | [2] | [3] | [4] | [5] | [6] | [7] | [8]

CCC(=O)c1ccc(Cl)cc1
inactive: [1] | [2] | [3] | [4] | [5] | [6] | [7] | [8]

CCN[C@@H](C)Cc1ccccc1
inactive: [1] | [2] | [3] | [10] | [5] | [9] | [6] | [7] | [8]

C[C@@H](N)[C@@H](O)c1ccccc1
inactive: [1] | [2] | [5] | [6]

C=C1C[C@@H]2[C@H](CC[C@]3(C)C(=O)CC[C@@H]23)[C@@]2(C)C=CC(=O)C=C12
inactive: [1] | [3] | [10] | [5] | [6] | [7]

O=[N+]([O-])CCO
inactive: [1] | [3] | [5]

O=C(O)C(F)(F)C(F)(F)C(F)(F)C(F)(F)C(F)(F)C(F)(F)F
inactive: [1] | [3] | [4] | [10] | [5] | [9] | [6] | [7] | [8]

CC(=O)OCC1=C(C(=O)O)N2C(=O)[C@@H](N)[C@H]2SC1
inactive: [1] | [2] | [4] | [10] | [5] | [9] | [6] | [8]

C[C@H]1CCCC(=O)CCC/C=C/c2cc(O)cc(O)c2C(=O)O1
inactive: [1] | [2] | [3] | [6]

CCOP(=S)(OCC)SCCl
inactive: [1] | [3] | [10] | [5] | [9] | [6]

CCCC[N+](=O)[O-]
inactive: [1] | [3] | [10] | [5] | [9] | [6] | [7] | [8]

CN(CCO)CCO
inactive: [1] | [2] | [4] | [10] | [9] | [6] | [8]

CC(C)c1ccc(O)cc1
inactive: [1] | [2] | [3] | [5] | [6] | [7] | [8]

NCC1(CC(=O)O)CCCCC1
inactive: [1] | [2] | [3] | [5] | [6] | [7]

ClCCCCl
inactive: [1] | [2] | [10] | [5] | [9] | [6] | [8]

Oc1ccc(Cc2ccc(O)cc2)cc1
inactive: [1] | [2] | [4] | [5] | [6]

COP(=O)(OC)O/C(C)=C/C(=O)N(C)C
inactive: [1] | [2] | [3] | [6] | [7] | [8]

O=C(O)C(Br)(Br)Br
inactive: [1] | [2] | [3] | [5] | [6] | [7] | [8]
